Results filed as inconclusive are left out. A call without a number means that no potency is given here. Values without a mark were called inactive. Calls of active or inactive are those of the source. The call rests on the fitted dose curve.
Assay: cAMP Responsive Elements (CRE) small molecule agonists, cell-based qHTS assay (AID 1963590)
Details: CRE-bla HEK293T, beta-lactamase FRET ratio, 3 h; series mostly up to 92.4 µM
From the text: U.S. Tox21 Program National Center for Advancing Translational Sciences [NCATS] Division of Preclinical Innovation [DPI] U.S. Environmental Protection Agency [EPA] National Institutes of Environmental Health Sciences [NIEHS] National Toxicology Program [NTP] U.S. Food and Drug Administration [FDA] Tox21 Assay Overview: CREB (cyclic-AMP Responsive Element Binding Protein) is a cellular transcription factor. It binds to certain DNA sequences called cAMP Responsive Elements (CRE) and regulates the transcription of the genes. […] This cell line can be used to find agonists/antagonists of the cyclic AMP signaling pathway. The activation of the report gene under culture conditions can be detected by fluorescence intensity. This cell line has been used to screen the Tox21 10K compound library to identify agonists that induce oxidative stress.
Tox21 Assay Protocol Summary: CRE-bla Hek 293T cells were suspended in assay medium (DMEM containing 10% dialyzed FBS, 0.1 mM NEAA, 1 mM sodium pyruvate and 25 mM HEPES) and dispensed at 2,000 cells/5 uL /well into 1536-well black wall/clear bottom plates using a Multidrop Combi (ThermoFisher Scientific, Waltham, MA) dispenser. After the assay plates were incubated at 37 C/5% CO2 for 18 hrs, 23 nL of compounds dissolved in DMSO, positive controls or DMSO only was transferred to the assay plate by a pintool workstation (Kalypsys, San Diego, CA). After the plates were incubated at 37 C/5% CO2 for 3 hrs, 1 uL of LiveBLAzer B/G FRET substrate (Invitrogen, Carlsbad, CA) was added to each well using Bioraptr Flying Reagent Dispenser (FRD, Aurora Discovery, San Diego, CA). The plates were incubated at room temperature for 2 h.
In the case of `COc1ccc(CN2CCNCC2)c(OC)c1OC`, the Potency is reported as “inactive”. In the case of `Oc1ccc2c3c1O[C@H]1[C@@H](O)C=C[C@H]4[C@@H](C2)NCC[C@@]341`, the Potency is reported as “inactive”. With `Oc1ccc([C@H]2CNCc3c2ccc(O)c3O)cc1O` the Potency was “inactive”. For `CC(C)CC(N(C)C)C1(c2ccc(Cl)cc2)CCC1` (stereo not given), the Potency was “inactive”. In the case of `CSc1nc(N=[N+]=[N-])nc(NC(C)C)n1`, the Potency is reported as “inactive”. With `CN/C(=N\[N+](=O)[O-])NCc1cnc(Cl)s1` the Potency was “inactive”. With `O=C(O)C(F)(F)C(F)(F)C(F)(F)C(F)(F)C(F)(F)C(F)(F)C(F)(F)C(F)(F)C(F)(F)F` the Potency was “inactive”. With `ClCBr` the Potency was “inactive”. In the case of `COc1cc(CC(C)N)cc(OC)c1OC` (stereo not given), the Potency is reported as “inactive”. In the case of `[Cl][Sb]([Cl])[Cl]`, the Potency is reported as “inactive”. For `CC[C@@H](CO)NC(=O)[C@@H]1C=C2c3cccc4[nH]cc(c34)C[C@H]2N(C)C1`, the Potency was “inactive”. For `c1ccc(Nc2ccc(Nc3ccccc3)cc2)cc1`, the Potency was “inactive”. In the case of `CCCSC(=O)N(CCC)CCC`, the Potency is reported as “inactive”. For `CCc1ccccc1N`, the Potency was “inactive”. In the case of `Clc1cccc2ccccc12`, the Potency is reported as “inactive”. For `CC(=O)Nc1cc([As](=O)(O)O)ccc1O`, the Potency was “inactive”. In the case of `CC(=O)[O-].CC(=O)[O-].O.O.O.[Pb+2]`, the Potency is reported as “inactive”. With `CCCCCCCCCCCCCN1CC(C)OC(C)C1` (stereo not given) the Potency was “inactive”. In the case of `COc1cc(OC)nc(NC(=O)NS(=O)(=O)c2ncccc2OCC(F)(F)F)n1`, the Potency is reported as “inactive”. In the case of `CSCCCN=C=S`, the Potency is reported as “inactive”. In the case of `CN1CCC(O)(c2ccc(F)cc2)C(C(=O)c2ccc(F)cc2)C1` (stereo not given), the Potency is reported as “inactive”. With `O=C1c2ccccc2C(=O)c2ccccc21` the activation was -2.22% [at 19 µM]. In the case of `FC(F)(F)c1cccc(C2=CCN(CCc3ccc4ccccc4c3)CC2)c1`, the Potency is reported as “inactive”. With `ClCc1cccc(Cl)c1` the Potency was “inactive”. For `Brc1ccccc1`, the Potency was “inactive”. For `CC1CCC(C(C)C)C(OC(=O)c2ccccc2N)C1` (stereo not given), the Potency was “inactive”. In the case of `COc1ccc2[nH]cc(CCN(C(C)C)C(C)C)c2c1`, the Potency is reported as “inactive”. In the case of `CCOP(=S)(OCC)OC(Cl)C(Cl)(Cl)Cl` (stereo not given), the Potency is reported as “inactive”. With `ClC(Cl)(Cl)Cl` the Potency was “inactive”. With `CCN[C@H](C)Cc1cccc(C(F)(F)F)c1` the Potency was “inactive”. In the case of `II`, the Potency is reported as “inactive”. With `Clc1cc(Cl)c(Cl)c(Cl)c1` the Potency was “inactive”. In the case of `CCCCn1cc[n+](C)c1.[Cl][Fe-]([Cl])([Cl])[Cl]`, the Potency is reported as “inactive”. With `[Cl][Sn]([Cl])([Cl])[Cl]` the Potency was “inactive”. In the case of `C[As+](C)(C)CC(=O)[O-]`, the Potency is reported as “inactive”. For `CCCN(CCCl)c1c([N+](=O)[O-])cc(C(F)(F)F)cc1[N+](=O)[O-]`, the Potency was “inactive”. For `CCCCCl`, the Potency was “inactive”. In the case of `NC1=NC(=O)C(c2ccccc2)O1` (stereo not given), the Potency is reported as “inactive”. With `N#Cc1c(Cl)cccc1Cl` the Potency was “inactive”. For `COc1ccccc1N1CCNCC1`, the Potency was “inactive”.

— PubChem BioAssay (Tox21)
